Measured values reported in PubChem BioAssay (NCATS).
Results filed as inconclusive are left out. Entries that show only a call come without a potency. Active and inactive are the calls of the source. Calls follow the shape of the dose curve; as a rule, active = well fitted inhibition curve with a large enough effect; inconclusive = small, poorly fitted or top-dose-only effect; inactive = no such curve, though single readings can be large or run the other way.
Potency is read from the fitted curve at half-maximal effect.

The compounds below were run on Zika virus NS2B-NS3 protease (unlinked complex) (assay: Primary screen GU Rhodamine qHTS for Zika virus inhibitors: Unlinked NS2B-NS3 protease assay (AID 1347159; also: nearly all actives have a fitted effect of over 60% in size)). Details: Recombinant ZIKV NS2B-NS3 protease, Rhodamine110 substrate fluorescence; series mostly up to 107 µM.
Description: Avindra Nath, Ph.D., National Institute of Neurological Disorders and Stroke (NINDS), Bethesda, MD
Radhakrishnan Padmanabhan, Ph.D., Georgetown University (GU), Washington D.C.
Zika Virus causes congenital defects, including microcephaly and is associated with Guillain-Barre syndrome, eningoencephalitis and myelitis in infected adult. […] Using a target-based approach, we hope to establish a screening paradigm to uncover novel, cell-active NS2B-NS3 protease (Zika Virus) specific inhibitors from NCATS' collection of small molecules using qHTS.
Four assay panel was created to identify potential Zika Virus inhibitors. Namely, (1) GU unlinked NS2B-NS3 AMC tagged protease qHTS, (2) GU unlinked NS2B-NS3 Rhodamine tagged protease qHTS, (3) NINDS linked NS2B-NS3 AMC tagged protease qHTS, (4) NINDS linked NS2B-NS3 Rhodamine tagged protease qHTS. Active compounds were re-acquired and re-screened to confirm inhibition. Inhibitors were further screened against various confirmatory and counterscreens in dose response format.
Early Translation Branch (ETB)
National Center for Advancing Translational Sciences (NCATS), Rockville, MD
National Institute of Health (NIH), Bethesda, Maryland
Padmanabhan lab provided the NS2B hydrophilic domain and NS3 protease domain in a noncovalent complex used for the unlinked assay. Control compound aprotinin is obtained from Thermo Scientific (#78432; Waltham, Massachusetts). Rhodamine110 substrate ([N-Cbz]-Nle-Lys-Arg-Arg-Rhod110-Arg-Arg-Lys-Nle-[N-Cbz]) was purchased from either Genscript or Bachem.
1536-well Protease (Rhodamine110 Substrate) Assay:
Briefly, 3 microL of enzyme (25 nM final concentration), in assay buffer (10 mM Tris-HCl pH 8.0 with 0.01% Tween 20) were dispensed into a 1,536-well solid-bottom black plate (Greiner Bio One, Monroe, NC). Twenty-three nL of compounds (final concentration range 7.28 nM to 114 microM) or control Aprotinin (final concentration range 3.47 nM to 114 microM) were transferred via Wako Pin-tool (Wako Automation, Richmond, VA). Samples were incubated (room temperature, protected from light) for 15 minutes followed by a 1 microL Rhodamine110 substrate addition (1.5 microM final concentration). Plates were then immediately read on a ViewLux High-throughput CCD imager (PerkinElmer, Waltham, MA) equipped with FITC fluorescence optics (480(20) nm excitation, 540(25) nm emission), then incubated (room temperature, protected from light) for 15 minutes (~15% conversion). The change in fluorescence intensity over the 15-minute reaction period was normalized against no-inhibitor and no-enzyme controls and the resulting percent inhibition data were fitted to a 4-parameter Hill equation. Aprotinin was used as intraplate control.
`CC12CCC(OC3OC(CO)C(O)C(O)C3OC3OC(CO)C(O)C(O)C3O)CC1CCC1C2CCC2(C)/C(=C3/COC(=O)C3)CCC12O` (stereo not given) was tested, and the Potency was “inactive”. `Cc1cc(C)c(S(=O)(=O)n2cc(C)cc2C)c(C)c1` was tested, and the Potency was “inactive”. `CN1CCN(c2ccc(-c3cccc(CN4CCOCC4)c3)cc2NC(=O)c2c[nH]c(=O)cc2C(F)(F)F)CC1` was tested, and the Potency was “inactive”. `CCC[C@H](N[C@H]1CCc2cc(F)cc(F)c2C1)C(=O)Nc1cn(C(C)(C)CNCC(C)(C)C)cn1` was tested, and the Potency was “inactive”. In the case of `Cc1[nH]c2ccccc2c1CCNCc1ccc(/C=C/C(=O)NO)cc1`, the Potency was “inactive”. In the case of `O=C(NCCN1CCC(n2c(=O)[nH]c3ccccc32)CC1)c1cc2cc(F)ccc2[nH]1`, the Potency was “inactive”. With `C=C1C(=O)OC2C=C(C)CC/C=C(\CO)CC(O)C12` (stereo not given) the Potency was “inactive”. `CC[C@H]1CN(c2nc(N)c(C(N)=O)nc2Cl)CCN1C1CCN(Cc2ccc(Cl)cc2)CC1` was tested, and the Potency was “inactive”. In the case of `CC(=O)O[C@@H]1C2=C(O)C(=O)[C@](C)(OC(C)=O)C(=O)C2=CO[C@@]12O[C@@H](C)CC[C@H]2OC(C)=O`, the Potency was “inactive”. With `Cc1[nH]c(/C=C2\C(=O)Nc3ccc(F)cc32)c(C)c1C(=O)NCCN1CCCC1` the Potency was “inactive”. `Cc1ccccc1C(C(=O)NC1CCCCC1)N(C(=O)Cn1cnc2ccccc21)c1cccc(F)c1` (stereo not given) was tested, and the Potency was “inactive”. With `COC(=O)c1sccc1S(=O)(=O)Nc1ccc(Nc2ccccc2)cc1OC` the Potency was “inactive”. `COc1c2c(nc3occc13)C(CC=C(C)C)(OC)C(O)CC2` (stereo not given) was tested, and the Potency was “inactive”. With `Fc1ccc2c(CCNCc3cccc(OCC(F)(F)C(F)F)c3)c[nH]c2c1` the Potency was “inactive”. `CC(=O)OC/C(=C/C(=O)O)CC[C@@H]1C(C=O)=CC[C@@H]2C(C)(C)CCC[C@@]12C` was tested, and the Potency was 10 µM (active). For `CC(=O)NC(C(=O)O[C@H]1CCC(C)(C)[C@@H]2CC=C3C(=O)OCC3(O)[C@@]12C)C(C)C` (stereo not given in full), the Potency was “inactive”. `CC(C)(C)c1ccc(C(=O)Nc2cn3cc(-n4ccnc4)ccc3n2)cc1` was tested, and the Potency was “inactive”. `Cc1cc(C(C)Nc2ccccc2C(=O)O)c2nc(N3CCOCC3)cc(=O)n2c1` (stereo not given) was tested, and the Potency was “inactive”. `CCCn1cc2c(nc(NC(=O)Nc3ccc(OC)cc3)n3nc(-c4ccco4)nc23)n1` was tested, and the Potency was “inactive”. In the case of `CCNC(=O)Nc1ccc(-c2nc3c(c(N4CCOCC4C)n2)CCN(C2COC2)C3)cc1` (stereo not given), the Potency was “inactive”. In the case of `CC(C)/C=C1\NC(=O)C(C(C)C)n2c1nc1ccccc1c2=O` (stereo not given), the Potency was “inactive”. For `Cc1nc(Nc2ccc(F)cc2)nc(N2CCc3ccccc3C2C)c1C` (stereo not given), the Potency was “inactive”. With `O=C(NCc1ccc(OC(F)(F)F)cc1)C1c2c(F)cccc2C(=O)N1CCc1ccccn1` (stereo not given) the Potency was “inactive”. In the case of `CC(C)(C)OC(=O)c1ncn2c1C(C)(C)Nc1ccccc1-2`, the Potency was “inactive”. `O[C@@](Cc1ncc(CC2(C(F)(F)F)CC2)[nH]1)(c1ccc(-n2cccn2)cc1)C(F)(F)F` was tested, and the Potency was “inactive”. With `CN1CCC(NC(=O)c2cc(-c3c(O)cc(O)cc3Oc3ccc([N+](=O)[O-])cc3)on2)CC1` the Potency was “inactive”. With `O=C(NCCCc1ccccc1)C1CCC(CNS(=O)(=O)c2cccc3nsnc23)CC1` (stereo not given) the Potency was “inactive”. In the case of `COc1ccc2nc(-c3cc(OC)c(OC)c(OC)c3)cc(C(=O)NCC(=O)Nc3ccc(C(C)=O)cc3)c2c1`, the Potency was “inactive”. For `COc1cc(N2CCC(N)CC2)ccc1Nc1ncc(Cl)c(-c2c[nH]c3ccccc23)n1`, the Potency was “inactive”. In the case of `O=C(c1ccc(Cl)cc1)N1CCN(c2ccnc3cc(Cl)ccc23)CC1`, the Potency was “inactive”. With `COc1ccc(N2CCN(C(=O)c3cc4c(s3)-c3ccccc3S(=O)(=O)C4)CC2)cc1` the Potency was “inactive”. `COc1cc2c(cc1OCCCN1CCCC1)N=C(N)C21CCC1` was tested, and the Potency was “inactive”. For `CC(C)c1ccc(NC(=O)Cn2cnc3c2c(=O)n(C)c(=O)n3C)cc1`, the Potency was “inactive”. For `CNCCCC1(c2ccccc2)OC(C)(C)c2ccccc21` (stereo not given), the Potency was “inactive”. With `CCCOc1ccc(S(=O)(=O)N2CCN(CCO)CC2)cc1-c1nc2c(CCC)cn(CC)c2c(=O)[nH]1` the Potency was “inactive”. For `CCC(C)C(=O)OC12C(OC(C)=O)C(C)C3(O)C(C=C(CO)CC4(O)C(=O)C(C)=CC43)C1C2(C)C` (stereo not given), the Potency was “inactive”. For `O=c1cc(NCCCN[C@@H]2CCOc3c(Br)cc(Br)cc32)[nH]c2ccsc12`, the Potency was “inactive”. `C=C1C(=O)O[C@@H]2/C=C(\C)CC/C=C(\C)CC[C@@H]12` was tested, and the Potency was “inactive”. `CC(C)[C@@H](c1ccc(C(F)(F)F)cc1CN(Cc1cc(C(F)(F)F)cc(C(F)(F)F)c1)c1nnn(C)n1)N1CCC(C(=O)O)CC1` was tested, and the Potency was 3.16 µM (active). `Cc1c(C2=CCN(C(=O)N(C)C(C)C)CC2)nnn1-c1cccnc1F` was tested, and the Potency was “inactive”.
